Source: PubChem BioAssay (National Center for Advancing Translational Sciences (NCATS))
Rab9 prom act: activators of Rab9 promoter; 320,000 tested, 2.8% active; AID 485297; Potency, µM (top dose mostly 9.22 µM), without a hit: at the top dose activation, negative = inhibition, usual class: activators; Huh7 Rab9 promoter-luciferase reporter, luminescence, 24 h; note: % of control where 0% means no effect; nearly all actives have a fitted effect of over 60% in size
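Rab9 promoter-driven luciferase in stably transfected Huh7 cells; 1500 cells/well rested 2 h, exposed to compound in DMSO for 24 h at 37 °C, 5% CO2. Luminescence read 10 min after adding luciferase reagent at ambient temperature.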
FLuc modulator: inhibits or activates purified firefly luciferase, miR-21 counter-screen | AID 588342 | purified FLuc, Km substrates, luminescence inhibition | Potency, µM (titrated, usually from 57.5 µM), without a hit: at the top dose activity change, negative = inhibition, most hits filed as inhibitors | 360,000 tested, 6.9% active;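 note: plate controls were vehicle for no effect and reference inhibitor for full effect; nearly all actives have a fitted effect of over 55% in size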
Target sequence (P08659 whole entry, looked up): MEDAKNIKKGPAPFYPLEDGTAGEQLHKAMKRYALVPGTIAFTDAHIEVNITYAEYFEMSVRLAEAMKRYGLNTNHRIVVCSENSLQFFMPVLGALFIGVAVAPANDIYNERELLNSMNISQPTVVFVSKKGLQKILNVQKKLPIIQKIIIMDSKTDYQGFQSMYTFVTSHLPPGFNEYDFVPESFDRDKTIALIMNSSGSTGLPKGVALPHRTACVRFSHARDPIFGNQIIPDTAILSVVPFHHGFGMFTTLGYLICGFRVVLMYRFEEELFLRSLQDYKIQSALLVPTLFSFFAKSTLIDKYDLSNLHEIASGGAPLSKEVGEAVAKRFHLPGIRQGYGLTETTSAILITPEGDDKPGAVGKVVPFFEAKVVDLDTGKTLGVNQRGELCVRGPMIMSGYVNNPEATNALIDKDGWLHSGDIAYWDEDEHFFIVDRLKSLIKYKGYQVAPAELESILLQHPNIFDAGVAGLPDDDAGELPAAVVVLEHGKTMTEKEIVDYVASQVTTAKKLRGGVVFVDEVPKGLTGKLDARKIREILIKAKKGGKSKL
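Purified P. pyralis luciferase (10nM final) with 10uM D-luciferin and 10uM ATP (Km levels) in 50mM Tris acetate pH 7.5, 10mM Mg acetate, 0.01% Tween-20, 0.05% BSA; qHTS 6-point titration, ~60 µM downward; luminescence read.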
SMN2 splice up: increases expression of the SMN2 splice variant; HEK293 SMN2-luciferase splicing reporter, luminescence, 30-36 h; Potency, µM (series often up to 46.1 µM), inactives show at the top dose activity change, positive = activation, usual class: activators; 210,000 tested, 2.8% active; note: % of control where 0% means no effect; nearly all actives have a fitted effect of over 55% in size
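qHTS luciferase splicing reporter: luminescence rises when SMN2 exon 7 is included in transfected HEK293 cells. Compound exposure lasted 30-36 h at 37C, with 4.5 mM final sodium butyrate as control, followed by a ONE-Glo read.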
ELG1 genotoxic: genotoxicity induction in ELG1-luciferase HEK293T cells; HEK293T ELG1-luciferase reporter, luminescence, 16 h; Potency, µM (top dose mostly 46 µM), inactives show top-dose activity change, positive = activation, usual class: activators; 330,000 tested, 1.3% active; AID 504466; note: % of control where 0% means no effect; nearly all actives have a fitted effect of over 60% in size
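HEK293T cells expressing luciferase-tagged ELG1 were treated with compound or DMSO for 16 hr at 37°C. Luciferase activity was then read after 30 min with ONE-Glo at room temperature; rising signal flags genetic stress.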
NPC1 prom act: activators of NPC1 promoter; Potency, µM (highest dose often 9.22 µM), for inactives: top-dose activation, usual class: activators; Huh7 NPC1 promoter luciferase reporter, 24 h; 320,000 tested, 2.4% active; note: % of control where 0% means no effect; nearly all actives have a fitted effect of over 60% in size
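Readout is luciferase luminescence, reflecting NPC1 promoter activation in stably transfected Huh7 cells after 24 h compound exposure at 37 °C in reduced-serum medium with 10% FBS.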
Luc counter: blocks Kinase-Glo luciferase, a counter-screen artifact; Q27757; Kinase-Glo luciferase, ATP luminescence, 8 min; Potency, µM (highest dose often 38.3 µM), for inactives: at the highest dose activity change, negative = inhibition, usual class: inhibitors; 200,000 tested, 0.28% active; note: % is set by controls: 0 for no effect and ±100 for the full control effect; nearly all actives have a fitted effect of over 60% in size
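Light output from Kinase-Glo luciferase with luciferin and 10 uM ATP in 50 mM imidazole pH 7.2, KCl, MgCl2, Tween 20, BSA; compound pin-delivered, 8-min ambient incubation, then luminescence read.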
* hit, by the source's call; [ ] = another dose, or the depositor's remark. Shown are actives, neighbours in structure and some others; about 7.5% of the full set was active somewhere. Calls come from the whole dose curve; as a rule, active = well fitted curve in the direction sought with a large enough effect; inconclusive = small, poorly fitted or top-dose-only effect, or another doubt; inactive = no such curve, though single readings can be large; an effect the other way counts as inactive or inconclusive. Potency is the fitted concentration of half-maximal effect.

What do the screens show for `Cc1cccc(-c2cc(C(=O)Nc3cccnc3)c3ccccc3n2)c1`?
Rab9 prom act: 4%; FLuc modulator: 15µM*; ELG1 genotoxic: -15%; NPC1 prom act: -3%

Results for COc1cc(/C=N/NC(=O)/C(=C\c2ccc3c(c2)OCO3)NC(=O)c2ccccc2)ccc1O ?
Rab9 prom act: -2%; FLuc modulator: inconclusive; SMN2 splice up: -9%; ELG1 genotoxic: 0%; NPC1 prom act: -1%; Luc counter: 2%

How did COC(=O)C1=C(CSc2nnnn2C)NC(=O)NC1c1cc(C)ccc1C (stereo not given) do in these assays?
Rab9 prom act: 0%; FLuc modulator: 3%; SMN2 splice up: 25µM*; ELG1 genotoxic: -1%; NPC1 prom act: -4%; Luc counter: 3%

Results for CCCCNc1c(N)n(CCCC)c(=O)[nH]c1=O ?
Rab9 prom act: 9%; FLuc modulator: 0%; SMN2 splice up: -5%; ELG1 genotoxic: 2%; NPC1 prom act: -10%; Luc counter: 3%

How did Cc1ccc2c(c1)c1c3n2CCNC3CCC1 (stereo not given) do in these assays?
Rab9 prom act: 5%; FLuc modulator: -5%; ELG1 genotoxic: 0%; NPC1 prom act: -3%

How did CC(C)c1ccc(/C=C2\SC(=S)N(CC(=O)NCCCN3CCOCC3)C2=O)cc1 do in these assays?
Rab9 prom act: 0%; FLuc modulator: 1.3µM*; ELG1 genotoxic: inconclusive; NPC1 prom act: 6%

Results for Cc1cc2c(cc1Cl)N(C(=O)Nc1ccc(Oc3cccnc3C)nc1)CC2 ?
Rab9 prom act: -31%[46.1 µM]; NPC1 prom act: -33%[46.1 µM]

Results for COc1cc(/C=N/N=C(\N)c2nonc2N)ccc1O ?
Rab9 prom act: 20%; FLuc modulator: 21µM*; SMN2 splice up: 17%; ELG1 genotoxic: inconclusive; NPC1 prom act: 12%; Luc counter: -11%

How did CCCCC(=O)Nc1cc(-c2nc3ccccc3o2)ccc1OC do in these assays?
FLuc modulator: -11%; SMN2 splice up: 7%

How did O=C(Nc1nc2ccc(S(=O)(=O)N3CCCC3)cc2s1)C1CCCCC1 do in these assays?
Rab9 prom act: -24%; FLuc modulator: 0%; SMN2 splice up: -37%; ELG1 genotoxic: -2%; NPC1 prom act: -33%; Luc counter: -5%

How did Cc1cccc(C)c1Nc1ncnc2ccccc12 do in these assays?
Rab9 prom act: 2%; FLuc modulator: 3%; ELG1 genotoxic: 0%; NPC1 prom act: -3%

How did COc1cc(/C=N/NC(=O)c2cc(-c3ccccc3)nc3ccccc23)cc(OC)c1O do in these assays?
Rab9 prom act: 2%; FLuc modulator: 24µM*; ELG1 genotoxic: -3%; NPC1 prom act: -5%

How did COc1ccccc1NC(=O)c1ccc(C)c(S(=O)(=O)N2CCCCC2)c1 do in these assays?
Rab9 prom act: -4%; FLuc modulator: inconclusive; ELG1 genotoxic: -18%; NPC1 prom act: 13%

Results for Clc1nc2ccccc2cc1/C=N/Nc1nc2ccccc2[nH]1 ?
Rab9 prom act: 2.5µM*; FLuc modulator: 0.19µM*; SMN2 splice up: 7.9µM*; ELG1 genotoxic: inconclusive; NPC1 prom act: 3.5µM*; Luc counter: inconclusive

What do the screens show for `O=C(COC(=O)C1CC1)Nc1ccc(N=Nc2ccccc2)cc1`?
Rab9 prom act: 0.63µM*; FLuc modulator: inconclusive; SMN2 splice up: 6.3µM*; ELG1 genotoxic: 21µM*; NPC1 prom act: 3.5µM*; Luc counter: -5%

Results for Cc1cc(N)n2nc(-c3ccccc3)cc2n1 ?
Rab9 prom act: 0.5µM*; FLuc modulator: 1.1µM*; SMN2 splice up: 7.9µM*; ELG1 genotoxic: 9.2µM*; NPC1 prom act: inconclusive; Luc counter: 13µM*

How did COc1ccc(N=C2S/C(=C\c3cc(C)n(C)c3C)C(=O)N2C)cc1 do in these assays?
Rab9 prom act: 0%; FLuc modulator: 0%; SMN2 splice up: -14%; ELG1 genotoxic: 10%; NPC1 prom act: -4%; Luc counter: -2%

Results for CN(Cc1ccccc1)Cc1c(F)cccc1F ?
Rab9 prom act: -4%; FLuc modulator: 15%; SMN2 splice up: 1.4µM*; ELG1 genotoxic: -5%; NPC1 prom act: -2%; Luc counter: 5%

Results for CCOc1ccc(C(=O)Nc2ccc3c(c2)OCCO3)cc1OC ?
Rab9 prom act: inconclusive; FLuc modulator: 2.7µM*; SMN2 splice up: 13µM*; ELG1 genotoxic: 18µM*; NPC1 prom act: inconclusive; Luc counter: -14%

What do the screens show for `O=C(COc1ccc(Cl)cc1Cl)NC(=S)N1CCCc2ccccc21`?
Rab9 prom act: 4%; FLuc modulator: 27µM*; SMN2 splice up: -29%; ELG1 genotoxic: 3%; NPC1 prom act: -26%; Luc counter: 2%

How did O=C(/C=C/c1ccc(OC2CSC2)cc1)c1ccc(Cl)cc1 do in these assays?
Rab9 prom act: 0%; FLuc modulator: 11µM*; SMN2 splice up: 5%; ELG1 genotoxic: 6%; NPC1 prom act: -4%; Luc counter: -2%

Results for CC1CCCN(C(=O)CSc2nnc(-c3cccs3)o2)C1 (stereo not given) ?
Rab9 prom act: 3.5µM*; FLuc modulator: 21µM*; ELG1 genotoxic: inconclusive; NPC1 prom act: 2.5µM*

How did S=c1[nH]nc(-c2cc(-c3ccccc3)n[nH]2)n1/N=C/C=C/c1ccccc1 do in these assays?
Rab9 prom act: 1%; FLuc modulator: 6.7µM*; ELG1 genotoxic: 3%; NPC1 prom act: -1%

Results for CCCCOc1ccc(C(=O)Nc2ccc(S(=O)(=O)Nc3nc(C)cc(C)n3)cc2)cc1 ?
FLuc modulator: inconclusive; SMN2 splice up: -20%

What do the screens show for `COc1ccc(/C(C)=N/NC(=O)c2cc(-c3cccnc3)nc3ccccc23)cc1`?
Rab9 prom act: -2%; FLuc modulator: 0%; SMN2 splice up: 15%; ELG1 genotoxic: 19%; NPC1 prom act: -2%; Luc counter: 0%

Results for O=C1OC(c2ccc(F)cc2)=C/C1=C\c1ccc([N+](=O)[O-])o1 ?
Rab9 prom act: -7%; FLuc modulator: -19%; SMN2 splice up: -10%; ELG1 genotoxic: 7%; NPC1 prom act: -12%; Luc counter: -4%

What do the screens show for `O=C(CSc1ccc(F)cc1)N1CCOCC1`?
Rab9 prom act: -2%; FLuc modulator: 3%; ELG1 genotoxic: -1%; NPC1 prom act: 0%

How did Cc1cc(C)cc(Oc2coc3c(CN4CCN(C)CC4)c(O)ccc3c2=O)c1 do in these assays?
FLuc modulator: -1%; SMN2 splice up: -10%

What do the screens show for `COc1ccccc1N1C(=O)CC(Sc2n[nH]c(-c3cccc(C)c3)n2)C1=O` (stereo not given)?
Rab9 prom act: -2%; FLuc modulator: inconclusive; SMN2 splice up: 14%; ELG1 genotoxic: 4%; NPC1 prom act: 0%; Luc counter: 0%
